This is an account of results in PubChem BioAssay (NCATS).

SMILES strings stand for the structures. Inconclusive results are not listed. Unmarked numbers belong to inactive results. Calls follow the shape of the dose curve; as a rule, active = well fitted inhibition curve with a large enough effect; inconclusive = small, poorly fitted or top-dose-only effect; inactive = flat fitted curve, though single readings scatter.

The test system of this assay is Zika virus NS2B-NS3 protease. Kind of assay: Primary screen GU AMC qHTS for Zika virus inhibitors (AID 1347154).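 Also: 0% = no-inhibitor control and -100% = no-enzyme control; nearly all actives have a fitted effect of over 70% in size.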 As to conditions: Zika NS2B-NS3 unlinked protease, AMC fluorogenic substrate; series mostly up to 54.1 µM; activity change, negative = inhibition: at the top concentration. The method, boiled down:
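Unlinked Zika NS2B hydrophilic domain–NS3 protease complex at 25 nM in 10 mM Tris-HCl pH 8.0, 0.01% Tween 20, with an AMC peptide substrate. Fluorescence change (340/450 nm) over 15 min at room temperature, normalized to controls, fitted to 4-parameter Hill.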
For orientation: Quantitative high-throughput screening tests each substance at several concentrations.
As to `COc1ccc(-c2cc(=O)c3c(O)cc(O[C@@H]4O[C@H](CO[C@@H]5O[C@@H](C)[C@H](O)[C@@H](O)[C@@H]5O)[C@@H](O)[C@H](O)[C@@H]4O)cc3o2)cc1O`, the “activity change, negative = inhibition” value was 6.81%. As for `CCC[C@H](Nc1nc(-c2ccc(NC(=O)NCC)c(OC)c2)ncc1C)c1cccnc1`, the “activity change, negative = inhibition” value was 16.7%. Regarding `Nc1ccn([C@@H]2O[C@H](CO)[C@@H](O)[C@H]2O)c(=O)n1`, the “activity change, negative = inhibition” value is 18%.
